PubChem BioAssay (NCATS)
Results filed as inconclusive are left out. The source made the active and inactive calls. Unless noted, calls come from the whole dose curve; as a rule, active = well fitted curve in either direction with a large enough effect (not every such curve was filed as active); inconclusive = small, poorly fitted or top-dose-only effect, or another doubt; inactive = flat fitted curve, though single readings scatter.

What was measured:
[1] = AP1 Signaling Pathway (AID 357); settings: ME-180 AP-1-bla reporter, EGF-induced, beta-lactamase ratio, 5 h; at 17.2 µM (top of the series) unless noted;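 note: ME-180 reporter cells stimulated with EGF at its EC50 level; % is set by controls: 0 for no effect and ±100 for the full control effect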
Outline: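 A ratiometric CCF4 readout (405 nm excitation; 460 and 530 nm emission) quantified AP-1-driven beta-lactamase in ME-180 cells after 5 h with compound and EC50 EGF; AC50 values were derived for activators and inhibitors.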

[2] = NFAT Signaling Pathway (AID 444); settings: Jurkat NFAT-bla M1, carbachol, beta-lactamase ratio, 5 h; at 17.2 µM (top of the series) unless noted;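 note: carbachol stimulus at about its EC50 of 1 µM final; % is set by controls: 0 for no effect and ±100 for the full control effect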
Outline: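 Read-out: CCF4 FRET ratio (460 nm/530 nm) after 1 h RT dye loading, used for %activity and AC50 from titration series. Cells: Jurkat NFAT-β-lactamase/M1 line, treated with compound plus 1 uM carbachol for 5 h, 37 °C.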

[3] = Stat Signaling Pathway (AID 446); settings: ME-180 (cervical carcinoma) SIE beta-lactamase reporter, IL-6 stimulated, 5 h; at 17.2 µM (top of the series) unless noted;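 note: ME-180 cervical cancer cells given 40 pM IL-6 alongside compound; SIE-controlled beta-lactamase reporter measured as 460/530 nm FRET emission ratio; % is set by controls: 0 for no effect and ±100 for the full control effect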
Outline: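 FRET read-out (405 nm excitation, 460/530 nm emission) of a beta-lactamase reporter under a STAT-inducible element in ME-180 cervical carcinoma cells. Cells with compound receive 40 pM IL-6 for 5 h. Values are normalised to AC90 stimulation and AC90 JAK-inhibitor controls.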

[4] = target: Glucocorticoid receptor (Homo sapiens) (UniProt P04150); experiment: GR-GFP Redistribution (AID 450;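 active = compounds whose dose series gives a full or clear partial fitted curve of increased nuclear translocation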; note: potency is the fitted concentration of half-maximal effect)
Chain of Glucocorticoid receptor (Homo sapiens) (P04150 whole entry, looked up): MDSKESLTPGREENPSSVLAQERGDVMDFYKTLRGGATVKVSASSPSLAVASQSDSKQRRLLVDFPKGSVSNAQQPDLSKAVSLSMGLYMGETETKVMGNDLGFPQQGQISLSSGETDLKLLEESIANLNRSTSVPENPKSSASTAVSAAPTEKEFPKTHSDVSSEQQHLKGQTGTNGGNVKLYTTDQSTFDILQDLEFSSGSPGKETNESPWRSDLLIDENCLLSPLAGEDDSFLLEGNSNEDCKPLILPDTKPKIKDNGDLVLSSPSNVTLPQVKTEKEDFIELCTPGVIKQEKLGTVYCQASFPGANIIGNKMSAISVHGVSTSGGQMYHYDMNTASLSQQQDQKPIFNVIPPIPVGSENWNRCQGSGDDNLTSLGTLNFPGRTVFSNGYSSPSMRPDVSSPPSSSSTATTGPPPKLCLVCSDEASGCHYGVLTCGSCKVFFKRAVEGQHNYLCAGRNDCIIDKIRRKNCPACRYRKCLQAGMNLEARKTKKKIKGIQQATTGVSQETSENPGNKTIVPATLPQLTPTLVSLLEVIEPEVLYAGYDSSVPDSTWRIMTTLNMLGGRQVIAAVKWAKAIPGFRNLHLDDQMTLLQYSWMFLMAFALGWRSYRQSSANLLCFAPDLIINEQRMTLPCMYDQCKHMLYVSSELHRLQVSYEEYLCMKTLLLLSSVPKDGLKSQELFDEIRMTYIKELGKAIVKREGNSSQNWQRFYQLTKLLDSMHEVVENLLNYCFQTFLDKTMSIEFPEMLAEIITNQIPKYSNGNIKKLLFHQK

CCC1=Nc2ccccc2NC2=C1C(=O)CCC2
inactive: activity change, negative = inhibition [1] 16.1% | activity change, negative = inhibition [2] -0.948% | activity, negative = inhibition [3] -3.13% | Potency [4] > 20.6 µM

CC1(C)Nc2ccc(O)cc2-c2c1ssc2=S
inactive: activity change, negative = inhibition [1] -3.5% | activity change, negative = inhibition [2] 19.6% | activity, negative = inhibition [3] -16.8% | Potency [4] > 20.6 µM

N#Cc1nc(-c2ccc(F)cc2)oc1N1CCCC1
inactive: activity change, negative = inhibition [1] 0.0908% | activity change, negative = inhibition [2] -1.86% | activity, negative = inhibition [3] -3.18% | Potency [4] > 20.6 µM

CCCCCCOc1ccc(N2C(=O)CC(N3CCN(C(=O)c4ccco4)CC3)C2=O)cc1 (stereo not given)
inactive: activity change, negative = inhibition [1] -1.51% | activity change, negative = inhibition [2] 13.8% | activity, negative = inhibition [3] -13.2% | Potency [4] > 20.6 µM

CCOC(=O)c1c(CN2CCN(C)CC2)n(C)c2cc(Br)c(OC)cc12
inactive: activity change, negative = inhibition [1] 5.82% | activity change, negative = inhibition [2] 20.5% | activity, negative = inhibition [3] -13% | Potency [4] > 20.6 µM

O=C1C(=O)N(CCN2CCOCC2)C(c2ccccn2)/C1=C(/O)c1ccccc1 (stereo not given)
inactive: activity change, negative = inhibition [1] -4.12% | activity change, negative = inhibition [2] 3.29% | activity, negative = inhibition [3] -1.75% | Potency [4] > 20.6 µM

CCOC(=O)c1c(C)n(C)c2ccc(OC)c(NC(=O)CN3CCCCC3)c12
inactive: activity change, negative = inhibition [1] -11.4% | activity change, negative = inhibition [2] -1.27% | activity, negative = inhibition [3] -0.178% | Potency [4] > 20.6 µM

N#C/C(C(=O)N1CCOCC1)=C1/SC(Cc2ccccc2)C(=O)N1c1ccccc1 (stereo not given)
inactive: activity change, negative = inhibition [1] 6.74% | activity change, negative = inhibition [2] -2.77% | activity, negative = inhibition [3] -8.3% | Potency [4] > 20.6 µM

Cc1cc(C)c(C#N)c(OCC(=O)c2ccccc2)n1
inactive: activity change, negative = inhibition [1] -15.4% | activity change, negative = inhibition [2] -4.3% | activity, negative = inhibition [3] -6.66% | Potency [4] > 20.6 µM

Cc1ccc(N(CN2C(=O)C3CC=CCC3C2=O)C(=O)c2ccco2)cc1Cl (stereo not given)
inactive: activity change, negative = inhibition [1] -4.76% | activity change, negative = inhibition [2] 9.09% | activity, negative = inhibition [3] -11% | Potency [4] > 20.6 µM

c1coc(CNc2ncnc3ccccc23)c1
inactive: activity change, negative = inhibition [1] -22.1% | activity change, negative = inhibition [2] -14.7% | activity, negative = inhibition [3] -18.3% | Potency [4] > 20.6 µM

Clc1cccc(-c2nn3c(COc4ccccc4)nnc3s2)c1
inactive: activity change, negative = inhibition [1] 6.46% | activity change, negative = inhibition [2] -0.831% | activity, negative = inhibition [3] 17.5% | Potency [4] > 20.6 µM

c1ccc(OCc2nn3c(-c4ccccn4)nnc3s2)cc1
inactive: activity change, negative = inhibition [1] -1.82% | activity change, negative = inhibition [2] -2.83% | activity, negative = inhibition [3] 0.158% | Potency [4] > 20.6 µM

Cc1ccc2cc(CN(C(=O)c3ccco3)c3ccccc3)c(=O)[nH]c2c1
inactive: activity change, negative = inhibition [1] -24.5% | activity change, negative = inhibition [2] 2.15% | activity, negative = inhibition [3] -2.89% | Potency [4] > 20.6 µM

O=S(=O)(N[C@@H]1C[C@H]2CC[C@@H]1C2)c1cccs1
inactive: activity change, negative = inhibition [1] -5.92% | activity change, negative = inhibition [2] -11.3% | activity, negative = inhibition [3] -0.621% | Potency [4] > 20.6 µM

CCOC(=O)c1[nH]c2ccc(OC)cc2c1NC(=O)CCN1CCCC(C)C1 (stereo not given)
inactive: activity change, negative = inhibition [1] -2.35% | activity, negative = inhibition [3] 3.31% | Potency [4] > 20.6 µM
active: activity change, negative = inhibition [2] -82.5%

COC(=O)CSc1nc(N)c2c3c(sc2n1)CCCC3
inactive: activity change, negative = inhibition [1] -0.00134% | activity change, negative = inhibition [2] -7.55% | activity, negative = inhibition [3] 29.8% | Potency [4] > 20.6 µM

CCCCc1nc(N2CCOCC2)c(C#N)c2c1COC(C)(C)C2
inactive: activity change, negative = inhibition [1] -27.7% | activity change, negative = inhibition [2] 16.6% | activity, negative = inhibition [3] -1.34% | Potency [4] > 20.6 µM

CN1C(=O)NC(c2ccccc2)C2=C1CN(Cc1ccccc1)C2=O (stereo not given)
inactive: activity change, negative = inhibition [1] -1.08% | activity change, negative = inhibition [2] 1.92% | activity, negative = inhibition [3] -9.01% | Potency [4] > 20.6 µM

CC(NC(=O)NCc1cccnc1)(C(F)(F)F)C(F)(F)F
inactive: activity change, negative = inhibition [1] 12.2% | activity change, negative = inhibition [2] -2.79% | activity, negative = inhibition [3] 2.04% | Potency [4] > 20.6 µM

CCOC(=O)c1c(C)n(C)c2ccc(O)c(S(=O)(=O)c3ccccc3)c12
inactive: activity change, negative = inhibition [1] -9.19% | activity change, negative = inhibition [2] 2.35% | activity, negative = inhibition [3] 11.2% | Potency [4] > 20.6 µM

CCCCC(C(=O)O)C(C)CC(=O)Nc1cccc(C(=O)O)c1 (stereo not given)
inactive: activity change, negative = inhibition [1] 5.92% | activity change, negative = inhibition [2] -0.782% | activity, negative = inhibition [3] 12.4% | Potency [4] > 20.6 µM

CCCNC(=O)N(C)c1nncnc1C(=O)NC
inactive: activity change, negative = inhibition [1] -9.23% | activity change, negative = inhibition [2] 2.36% | activity, negative = inhibition [3] -3.2% | Potency [4] > 20.6 µM

CCOc1cccc(-c2nnc3sc(-c4cccs4)nn23)c1
inactive: activity change, negative = inhibition [1] -12.6% | activity change, negative = inhibition [2] -10.8% | activity, negative = inhibition [3] 5.52% | Potency [4] > 20.6 µM

CC1(C)CC(=O)C2=C(C1)OC(N)=C(C#N)C21C(=O)N(CN2CCOCC2)c2ccccc21 (stereo not given)
inactive: activity change, negative = inhibition [1] 15.6% | activity change, negative = inhibition [2] 1.95% | activity, negative = inhibition [3] 5.03% | Potency [4] > 20.6 µM
